Screening data as filed in PubChem.
Rows were chosen to be rich in hits. Some 21% of all compounds tested hit in one or more screens of this group.
SARS PLpro yeast: qHTS of Yeast-based Assay for SARS-CoV PLP | S. cerevisiae expressing SARS-CoV PLpro, growth rescue | Potency, µM (series often up to 32.9 µM), for the others: at the highest dose activity, positive = growth rescue, usual class: activators | actives 0.19% (n = 330,000) | AID 485353, 2010; calls by dose curve; further: potency means the concentration at half of the fitted maximal effect; 0% is about no effect; nearly all actives have a fitted effect of over 55% in size
Shiga inhibitor: A qHTS for Small Molecule Inhibitors of Shiga Toxin. inhibition, % at 38.7 µM. Vero cells, Shiga toxin protein synthesis inhibition reporter. actives 9.2% (n = 290,000). AID 2315, 2010; in the data active means inhibition mostly above about 28%, no sharp cut-off; inactive means mostly below about 43%; further: 0% is about no effect
Pf growth 48h: Primary qHTS for delayed death inhibitors of the malarial parasite plastid, 48 hour incubation | P. falciparum luciferase growth in erythrocytes, 48 h | AID 504832, 2011 | actives 5.9% (n = 310,000) | Potency, µM (doses to about 28.7 µM), for inactives: at the highest dose activity change, negative = inhibition, hits mostly inhibitors; further: potency means the concentration at half of the fitted maximal effect; on the % scale 0 is the no-effect control and ±100 the full control effect
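Cell-based growth assay: transgenic P. falciparum expressing firefly luciferase, cultured in red cells within RPMI 1640 containing 0.5% w/v Albumax, 24 mM bicarbonate and gentamycin. A drop in luciferase activity indicates inhibition.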
NS1 inh: qHTS Assay for Inhibitors of Influenza NS1 Protein Function | Potency, µM (titrated, usually from 46.1 µM), for inactives: at the highest dose activity, positive = more growth | actives 0.4% (n = 270,000) | AID 2326, 2010; calls by dose curve; further: potency means the concentration at half of the fitted maximal effect; actives are rising curves; nearly all actives have a fitted effect of over 50% in size
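Read-out: OD600 growth recovery of NS1-expressing budding yeast. Cells grown overnight at 30C in -URA glucose medium, washed, resuspended and diluted 1:100 in 2% galactose assay medium, pH 6.0. Same strain lacking NS1 served as positive control.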
Pf growth 96h: Primary qHTS for delayed death inhibitors of the malarial parasite plastid, 96 hour incubation. P. falciparum luciferase reporter growth, 96 h. Potency, µM (series often up to 28.7 µM), for inactives: at the top dose activity change, negative = inhibition, usual class: inhibitors. actives 6.9% (n = 320,000). AID 504834, 2011; further: potency means the concentration at half of the fitted maximal effect; on the % scale 0 is the no-effect control and ±100 the full control effect
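96 h incubation, 37 C, 5% CO2, of luciferase-reporter P. falciparum-infected RBCs (2% hematocrit, 0.05% parasitemia final) with test compounds; endpoint luminescence.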
Cycloheximide cs: Cycloheximide Counterscreen for Small Molecule Inhibitors of Shiga Toxin. cell reporter, cycloheximide protein synthesis inhibition counterscreen. max response, %. actives 12% (n = 300,000). AID 2314, 2010; in the data active means max response mostly above about 13%, no sharp cut-off; inactive means mostly below about 14%; further: read at 38.3 µM for the half of the compounds with a filed dose; 0% is about no effect
Active calls of the source: *; i = inactive; ? = inconclusive; . = no result shown; + = active, no number; [ ] = another dose, or the depositor's remark. Unless noted, the call rests on the fitted dose curve; in most records, active means well fitted inhibition curve with a large enough effect; inconclusive means small, poorly fitted or top-dose-only effect, or another doubt; inactive means no such curve, though single readings can be large or run the other way.

SMILES	SARS PLpro yeast	Shiga inhibitor	Pf growth 48h	NS1 inh	Pf growth 96h	Cycloheximide cs
COc1ccc(N2CCN(C(c3ccccc3)c3nnnn3Cc3ccc(F)cc3)CC2)cc1 (stereo not drawn)	-3%	16	9.3µM*	5%	.	-3
COCCn1c(SCc2nc3ccccc3s2)nc2ccccc21	2%	147*	52%	-37%	-5%	37*
CC1CCCCN1S(=O)(=O)c1ccc(C(=O)Nc2sccc2C(N)=O)cc1 (stereo not drawn)	-39%	60*	9.3µM*	-25%	9.3µM*	56*
Fc1ccccc1-c1csc(=Nc2cccnc2)n1CC1CCCO1 (stereo not drawn)	-5%	7	8.3µM*	-3%	12µM*	5
C/C(=N/NC(=O)Nc1ccccc1)c1ccc(C)cc1	?	29*	7%	-4%	17%	-3
O=C1C(C=Nc2ccc(F)cc2)=C(O)c2ccccc21	-1%	134*	90%	-2%	?	61*
O=C(Nc1cc([N+](=O)[O-])ccc1O)c1cccc([N+](=O)[O-])c1	0%	.	33%	3%	-3%	6
O=C(NNC(=O)c1ccccc1O)c1cc2ccccc2o1	-16%	.	32%	.	168%	.
O=C(NC1CC2CCC(C1)N2Cc1ccccc1)c1ccccc1Cl (stereo not drawn)	0%	-2	1%	5%	13µM*	-2
COc1ccc(/C(C)=N/NC(=O)C2CC2)cc1	0%	42*	-16%	-5%	20%	11
COc1ccc(N=C(C)c2c(O)n(C)c(=O)n(C)c2=O)c(OC)c1	-3%	-9	?	-22%	.	5
CCCS(=O)(=O)Nc1c(OC)ccc2c1c(C(=O)OCC)c(C)n2C	10%	13	10%	-1%	?	3
Nc1ccc(SC(F)(F)F)cc1	-4%	-11	i	.	-21%	-2
C[C@@]1(CO)[C@H](O)CC[C@]2(C)[C@@H]1CC[C@H]1C[C@H]3C[C@]12CC[C@]3(O)COC(=O)CN	.	.	.	-6%	.	.
CCOC(=O)c1c(C)[nH]c(C2=NNC(=Nc3cccc(Cl)c3)SC2)c1C	-40%	4	2.1µM*	-3%	2.1µM*	-3
CC(=O)Oc1ccc(N2C(=O)C3C4C=CC(CC4)C3C2=O)cc1[N+](=O)[O-] (stereo not drawn)	-2%	-11	20%	-38%	?	2
Cc1cc(NC(=O)Cc2ccc(Br)cc2)no1	-2%	18	-12%	7%	?	5
C=CCOc1cccc(C2C(C(=O)c3ccc(C)o3)=C(O)C(=O)N2CCN(C)C)c1 (stereo not drawn)	1%	-8	-13%	-2%	3.7µM*	-2
CCCNC(=O)N1CCN(S(=O)(=O)c2ccc(C)c(C)c2)CC1	.	.	.	-11%	.	.
O=c1c2cc3c(cc2[nH]c(=S)n1Cc1ccco1)OCO3	-2%	-24	-11%	2%	7%	1
Cc1ccc(CCNC(=O)C2CCN(C(=O)N(C)C)CC2)cc1	0%	-12	.	-18%	1.3µM*	-3
CC(=O)NC(NC(=S)Nc1ccc(N=Nc2ccccc2)cc1)C(Cl)(Cl)Cl (stereo not drawn)	-3%	71*	12µM*	3%	183%	60*
COc1cc(/C=N/O)ccc1OCc1ccc(Cl)cc1	-1%	70	245%	-31%	19%	37*
COc1ccc(NC(=O)CC(C)c2ccccc2)cc1S(=O)(=O)N1CCOCC1 (stereo not drawn)	10%	.	-24%	.	?	.
Cc1ccc2cc(-c3noc(C4CCCO4)n3)c(=O)[nH]c2c1 (stereo not drawn)	2%	56	.	2%	?	17*
SMILES	SARS PLpro yeast	Shiga inhibitor	Pf growth 48h	NS1 inh	Pf growth 96h	Cycloheximide cs
CCOC(=O)c1csc(Nc2nc3ccc(F)cc3s2)n1	-14%	23*	?	-22%	-4%	20*
O=C(c1ccccc1)c1ccc(N2CCOCC2)c(F)c1	5%	131*	187%	2%	0%	21*
CC(C(=O)Nc1ccc(Br)cc1)N(C)CC(=O)NCc1ccco1 (stereo not drawn)	11%	.	21%	.	-7%	.
O=C(CSc1nc2ccccc2s1)N1CCOCC1	2%	+	44%	6%	?	29*
COc1ccc(C2CC(=O)c3sc(NC(C)=O)nc3C2)cc1 (stereo not drawn)	19%	+	?	18%	?	20*
O=C(Nc1nc2ccc(SC(F)F)cc2s1)c1ccc(NS(=O)(=O)c2ccc(F)c(F)c2)cc1	3%	79*	13%	?	?	41*
CCOC(=O)CNC(=O)CNC(=O)c1ccc(OC(C)C)cc1	1%	37	35%	-1%	37%	24*
COc1cc(Cl)ccc1OCc1cc(C(=O)N2C[C@@H]3CCC[C@H]2C3)no1	-3%	145*	23%	-15%	-20%	60*
O=C(O)C(C(O)c1ccc([N+](=O)[O-])cc1)[n+]1ccccc1 (stereo not drawn)	0%	.	?	.	?	.
O=C(Nc1ccc(C(=O)NCCCN2CCN(c3ccc(F)cc3)CC2)cc1)C1=CSCCO1	1%	3	?	2%	12µM*	1
COc1ccc2nc(NC(=O)C3CCCN(S(=O)(=O)c4cccc5nonc45)C3)sc2c1 (stereo not drawn)	-4%	13	13µM*	-32%	88%	9
COc1ncnc(OC)c1NC(=O)c1ccc(F)cc1	2%	-7	21%	5%	59%	-2
O=C(/C=C/c1ccc(/C=C/C(=O)Nc2ccc(C3=NCCN3)cc2)cc1)Nc1ccc(C2=NCCN2)cc1	.	-8	.	.	.	-5
Cc1ccc(-c2noc(CCC(=O)N3CCCC3)n2)cc1	6%	46*	53%	4%	32%	27*
CC1CCN(S(=O)(=O)c2ccc(NC(=O)CN3C(=O)NC(C)(c4ccccc4)C3=O)cc2)CC1 (stereo not drawn)	-4%	.	-12%	.	?	.
CCCn1nnnc1NCc1cccc(OC)c1	1%	23	23%	26%	-17%	-3
CC(=O)N/N=C(\C)C1COc2ccccc2O1 (stereo not drawn)	0%	7	9%	8%	0%	5
Nc1nc2ccccc2n1/N=C/c1ccc(Br)cc1	-13%	93*	-77%	-15%	10µM*	43*
COc1ccc(OC)c(S(=O)(=O)Nc2cccc(-c3ccc(N4CCCCCC4)nn3)c2)c1	-3%	9	?	1%	?	7
O=C(Nc1ccc(N2CCN(C(=O)c3ccco3)CC2)cc1)c1ccc([N+](=O)[O-])cc1Cl	6%	19	12µM*	-2%	?	0
CC(=O)c1ccc(N2C(=O)CC(N3CCN(S(=O)(=O)c4ccc(C)c(C)c4)CC3)C2=O)cc1 (stereo not drawn)	3%	.	.	.	.	.
COc1ccc(Nc2oc(COc3ccc(Cl)cc3)nc2C#N)cc1	4%	-3	?	-3%	1%	2
COc1ccc(CNC(=O)c2ccc(CS(=O)(=O)c3ccc(C)cc3)o2)cc1	-3%	-4	22%	-15%	22%	3
COc1ccccc1C(=O)NCC(=O)N1CC=C(c2ccccc2)CC1	-7%	.	?	.	?	.
CCCn1c(=O)[nH]c(=O)c2c1nc(-c1ccc(OC)c(Br)c1)n2CCOC	-2%	-6	0%	1%	?	-4
